Rab9 prom act: qHTS Assay for Rab9 Promoter Activators | Potency, µM (series often up to 9.22 µM), most hits filed as activators | hit rate 2.8% among 320,000 | Huh7 Rab9 promoter-luciferase reporter, luminescence, 24 h; also: nearly all actives have a fitted effect of over 60% in size
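Measured in stably transfected Huh7 cells bearing a Rab9 promoter–luciferase construct: 24 h compound treatment at 37 °C, followed by luminescence detection.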
FLuc modulator: qHTS profiling assay for firefly luciferase inhibitor/activator using purifed enzyme and Km concentrations of substrates (counterscreen for miR-21 project); Luciferin 4-monooxygenase (Photinus pyralis), P08659; purified FLuc, Km substrates, luminescence inhibition; Potency, µM (highest dose often 57.5 µM), hits mostly inhibitors; hit rate 6.9% among 360,000; AID 588342, 2011; also: nearly all actives have a fitted effect of over 55% in size
Target sequence (P08659 whole entry, looked up): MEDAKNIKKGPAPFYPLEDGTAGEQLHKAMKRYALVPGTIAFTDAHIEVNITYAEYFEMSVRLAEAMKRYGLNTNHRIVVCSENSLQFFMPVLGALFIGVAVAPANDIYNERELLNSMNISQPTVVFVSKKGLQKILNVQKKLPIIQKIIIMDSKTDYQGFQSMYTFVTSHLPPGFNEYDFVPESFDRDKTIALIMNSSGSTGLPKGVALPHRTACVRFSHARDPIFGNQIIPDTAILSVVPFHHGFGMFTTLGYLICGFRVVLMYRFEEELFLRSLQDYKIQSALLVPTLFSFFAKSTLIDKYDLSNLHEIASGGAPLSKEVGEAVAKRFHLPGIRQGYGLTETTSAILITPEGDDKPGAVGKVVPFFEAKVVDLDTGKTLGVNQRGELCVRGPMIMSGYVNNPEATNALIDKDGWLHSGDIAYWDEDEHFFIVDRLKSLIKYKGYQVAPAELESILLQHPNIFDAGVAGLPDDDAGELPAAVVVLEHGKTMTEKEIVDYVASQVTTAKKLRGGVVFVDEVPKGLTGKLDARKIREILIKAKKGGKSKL
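Purified P. pyralis luciferase, 10 nM final, with Km-level 10 uM D-luciferin and 10 uM ATP in 50 mM Tris acetate pH 7.5, 10 mM Mg acetate, 0.01% Tween-20, 0.05% BSA; 6-point qHTS titration about 60 µM downward; luminescence read.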
NPC1 promoter act: qHTS Assay for NPC1 Promoter Activators; Huh7 NPC1 promoter luciferase reporter, 24 h; Potency, µM (doses to about 9.22 µM), usual class: activators; hit rate 2.4% among 320,000; AID 485313, 2010; also: nearly all actives have a fitted effect of over 60% in size
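NPC1 promoter–luciferase Huh7 cells; 24 h compound; luminescence.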
Luc counter: Counterscreen for Luciferase (Kinase-Glo TM) Inhibition; Luciferin 4-monooxygenase (Photuris pensylvanica), Q27757; Kinase-Glo luciferase, ATP luminescence, 8 min; Potency, µM (top dose mostly 38.3 µM), hits mostly inhibitors; hit rate 0.28% among 200,000; also: nearly all actives have a fitted effect of over 60% in size
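Substrate mix (final 50 mM imidazole pH 7.2, 50 mM KCl, 7 mM MgCl2, 10 uM ATP, 0.01% Tween 20, 0.05% BSA) plus pin-tool compound, then Kinase-Glo detection mix; 8 min ambient, luminescence read.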
SMN2 splice up: qHTS Assay for Enhancers of SMN2 Splice Variant Expression; hit rate 2.8% among 210,000; HEK293 SMN2-luciferase splicing reporter, luminescence, 30-36 h; Potency, µM (highest dose often 46.1 µM), most hits filed as activators; AID 1458, 2008; also: nearly all actives have a fitted effect of over 55% in size
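HEK293 cells carry an SMN2 […]–luciferase reporter in which exon 7 inclusion puts luciferase in frame. Cells were plated 10-12 h before compound addition, then incubated 30-36 h at 37C. ONE-Glo luminescence was read; sodium butyrate at 4.5 mM final served as control.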
ELG1 genotoxic: qHTS screen for small molecules that induce genotoxicity in human embryonic kidney (HEK293T) cells expressing luciferase-tagged ELG1; HEK293T ELG1-luciferase reporter, luminescence, 16 h; Potency, µM (highest dose often 46 µM), usual class: activators; hit rate 1.3% among 330,000; also: nearly all actives have a fitted effect of over 60% in size
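16 hr compound incubation (37 °C, 5% CO2) of HEK293T cells carrying luciferase-tagged ELG1; luciferase then measured by ONE-Glo luminescence after 30 min at RT.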
Hits are given with their value; [ ] = another dose, or the depositor's remark. In the library only some 7.5% were active in any assay of this set; here they are far more common. Calls follow the shape of the dose curve; as a rule, active = well fitted curve in the direction sought with a large enough effect; inconclusive = small, poorly fitted or top-dose-only effect, or another doubt; inactive = no such curve, though single readings can be large; an effect the other way counts as inactive or inconclusive.

CCCCc1ccc(NC(=O)c2cnccn2)cc1 was read as Rab9 prom act 0.79µM, FLuc modulator 2.4µM, NPC1 promoter act 0.5µM, Luc counter inactive, SMN2 splice up 3.2µM and ELG1 genotoxic inconclusive.
O=C(O)CSc1ncnc2c1sc1nc(-c3ccccc3)c3c(c12)CCC3 was read as Rab9 prom act inactive, FLuc modulator 10.7µM, NPC1 promoter act inactive and ELG1 genotoxic inactive.
CCC1CN(C(=O)N2CCC(C(=O)NCc3ccccc3F)CC2)c2ccccc2O1 (stereo not given) was read as FLuc modulator inactive.
`CC12CCC(=O)N1C(C(=O)Nc1ccc(SC(F)F)cc1)CS2` (stereo not given) gave Rab9 prom act inactive, FLuc modulator inactive, NPC1 promoter act inactive and ELG1 genotoxic inactive.
For O=C(N/N=C/c1cccc(O)c1)c1cc(-c2ccc3c(c2)OCO3)n[nH]1 the results were Rab9 prom act inactive, FLuc modulator 5.4µM, NPC1 promoter act inactive, Luc counter inactive, SMN2 splice up inactive and ELG1 genotoxic inactive.
`COc1cc(C(=O)Nc2cccc(OCc3cc(=O)n4c(C)csc4n3)c2)cc(OC)c1OC` gave FLuc modulator inconclusive and SMN2 splice up inactive.
Screening CCOC(=O)N/N=C/c1cccc(Cl)c1Cl returned Rab9 prom act inactive, FLuc modulator 21µM, NPC1 promoter act inactive, Luc counter inactive, SMN2 splice up inconclusive and ELG1 genotoxic inactive.
`COc1ccc(C(=O)NCc2c(C)nn(Cc3ccccc3)c2C)cc1S(=O)(=O)N1CCOCC1` gave Rab9 prom act inactive, FLuc modulator inactive, NPC1 promoter act inactive and ELG1 genotoxic inactive.
For O=C(CSc1nnc(CNC(=O)c2ccco2)o1)Nc1cccc(F)c1 the results were Rab9 prom act inactive, FLuc modulator inactive, NPC1 promoter act inactive and ELG1 genotoxic inactive[9.26 µM].
`Nc1ccc(C(=O)Nc2ccccc2C(=O)O)cc1` gave Rab9 prom act inactive, FLuc modulator 6µM, NPC1 promoter act inactive, Luc counter inactive, SMN2 splice up inactive and ELG1 genotoxic inconclusive.
For Cc1ccccc1CC(=O)Nc1ccc(S(=O)(=O)N2CCOCC2)cc1 the results were Rab9 prom act inactive, FLuc modulator inactive, NPC1 promoter act inactive and ELG1 genotoxic inactive.
COc1ccc(-n2c(C)cc(/C=C3\SC(=S)N(Cc4ccco4)C3=O)c2C)cc1 was read as Rab9 prom act inconclusive, FLuc modulator inconclusive, NPC1 promoter act inactive, Luc counter inactive, SMN2 splice up inactive[1.84 µM] and ELG1 genotoxic inactive.
Screening COC(=O)c1ccccc1-c1c2ccc(=N)cc-2oc2cc(N)ccc12 returned Rab9 prom act inactive, FLuc modulator inactive, NPC1 promoter act inactive and ELG1 genotoxic inactive.
`Brc1ccc(-c2cn3c(n2)CCc2ccc4cccnc4c2-3)cc1` gave Rab9 prom act inactive, FLuc modulator 13µM, NPC1 promoter act inactive, Luc counter inactive, SMN2 splice up inactive and ELG1 genotoxic inactive.
`Cc1cnc(NC(=O)c2ccc3c(c2)OCCO3)s1` gave Rab9 prom act 0.1µM, FLuc modulator 0.107µM, NPC1 promoter act inconclusive and ELG1 genotoxic inconclusive.
For CN1CCC(=O)N([C@H](CC#N)c2ccccc2)CC1 the results were Rab9 prom act inactive, FLuc modulator inactive, NPC1 promoter act inactive and ELG1 genotoxic inactive.
For COc1ccc(-n2nc(C(=O)NCC(=O)N3CCCC3)c3ccccc3c2=O)cc1 the results were Rab9 prom act inactive, FLuc modulator 12µM, NPC1 promoter act inactive and ELG1 genotoxic inactive.
O=C(/C=C/c1ccccc1)Nc1ccc2c(c1)OCCO2 was read as Rab9 prom act 0.45µM, FLuc modulator 0.21µM, NPC1 promoter act 0.5µM, Luc counter inactive, SMN2 splice up 1.1µM and ELG1 genotoxic inconclusive.
Screening O=C(O)c1ccc(N2CC3CC(C2)c2cccc(=O)n2C3)c(NS(=O)(=O)c2cccc(C(F)(F)F)c2)c1 (stereo not given) returned Rab9 prom act inactive, FLuc modulator inactive, NPC1 promoter act inactive and ELG1 genotoxic inactive.
For O=C(O)CCC(=O)Nc1ccc(N2CCCCCC2)cc1 the results were Rab9 prom act inactive, FLuc modulator 19µM, NPC1 promoter act inactive, Luc counter inactive, SMN2 splice up inconclusive and ELG1 genotoxic inactive.
